Assay outcomes deposited in PubChem BioAssay by The Scripps Research Institute Molecular Screening Center.
DAX1 inh-1: DAX1 (NR0B1) inhibitors on StAR promoter, primary screen, cell-based, luminescence, SF-1 (NR5A1), full-length DAX-1. HEK293T StAR-luciferase reporter, SF-1/DAX-1 repression relief. inhibition, % at 6.8 µM. actives 1.1% (n = 370,000);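 active = inhibition above the mean over all tested compounds plus 3 SD, cut at about 3.6% in these data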;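 note: 0% = DAX-1 cells with DMSO and 100% = cells lacking DAX-1 with DMSO; higher inhibition means more luminescence from relief of DAX-1 repression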
AHR activator: AHR activators, primary screen, cell-based, luminescence, luciferase reporter, human; Aryl hydrocarbon receptor (Homo sapiens), P35869; activation, % at 5 µM; AID 2796, 2010; actives 2.5% (n = 320,000); AHR-responsive luciferase reporter cells; in the data active = activation above about 47%;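 note: 0% = vehicle wells and 100% = reference agonist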
Target sequence (P35869 whole entry, looked up): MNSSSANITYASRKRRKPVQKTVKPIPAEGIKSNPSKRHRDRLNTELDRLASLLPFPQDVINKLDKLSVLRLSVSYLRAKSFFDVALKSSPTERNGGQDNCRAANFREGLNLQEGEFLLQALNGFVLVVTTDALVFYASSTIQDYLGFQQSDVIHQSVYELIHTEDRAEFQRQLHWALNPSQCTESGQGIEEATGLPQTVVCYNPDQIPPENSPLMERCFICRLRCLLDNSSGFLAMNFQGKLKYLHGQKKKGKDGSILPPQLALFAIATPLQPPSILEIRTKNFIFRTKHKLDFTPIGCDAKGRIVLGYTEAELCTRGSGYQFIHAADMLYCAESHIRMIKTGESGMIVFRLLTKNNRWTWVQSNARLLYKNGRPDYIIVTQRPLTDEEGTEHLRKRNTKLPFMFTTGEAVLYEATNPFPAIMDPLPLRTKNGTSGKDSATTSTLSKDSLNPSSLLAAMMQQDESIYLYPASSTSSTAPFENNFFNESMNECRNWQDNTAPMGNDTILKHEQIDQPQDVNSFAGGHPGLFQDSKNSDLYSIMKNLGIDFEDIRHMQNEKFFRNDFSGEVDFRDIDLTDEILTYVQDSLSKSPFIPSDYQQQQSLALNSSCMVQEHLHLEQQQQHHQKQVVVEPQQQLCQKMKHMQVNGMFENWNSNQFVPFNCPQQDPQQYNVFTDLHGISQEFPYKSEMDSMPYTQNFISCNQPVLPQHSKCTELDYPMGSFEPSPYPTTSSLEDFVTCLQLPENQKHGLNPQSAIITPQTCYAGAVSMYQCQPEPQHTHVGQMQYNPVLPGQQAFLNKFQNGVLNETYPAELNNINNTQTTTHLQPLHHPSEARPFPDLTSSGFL
DAX1 inh-2: DAX1 (NR0B1) inhibitors, primary screen, cell-based, HEK293, Gal4-DAX1, luciferase luminescence. inhibition, % at 6.75 µM. AID 504766, 2011. HEK293 Gal4-DAX1 luciferase reporter. Nuclear receptor subfamily 0 group B member 1 (Homo sapiens), P51843. actives 0.99% (n = 340,000);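 active = inhibition above the mean over all tested compounds plus 3 SD, cut at about 4.2% in these data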;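 note: 0% = DAX1-transfected cells with DMSO and 100% = empty-vector control cells with DMSO; inhibition shows as a rise in luminescence from relieved DAX1 repression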
hcDAF12 agonist: H. contortus DAF-12 nuclear receptor activators, primary screen, cell-based, luminescence, HEK293, lit1-tk-luc reporter; HEK293 hcDAF-12 lit1-tk-luc reporter; 0% DMSO, 100% Δ7-dafachronic acid; activation, % at 6.8 µM; actives 1.4% (n = 370,000); AID 652067, 2013;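 active = activation above the mean of all tested compounds plus 3 SD, cut at about 5.5% in these data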;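 note: 100% = response to 3 µM Δ7-dafachronic acid high control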
ssDAF-12 act: S. stercoralis DAF-12 nuclear receptor activators, primary screen, cell-based, luminescence, HEK293, GRIP1 co-expression, lit1-tk-luc; Nuclear hormone receptor DAF-12 (Strongyloides stercoralis); HEK293 ssDAF-12/GRIP1 lit1-tk-luc reporter; % of 3 µM dafachronic acid response; activation, % at 6.8 µM; actives 1% (n = 370,000);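 active = activation above the mean over all tested compounds plus 3 SD, cut at about 0.9% in these data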;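 note: 0% = DMSO-only wells and 100% = 3 µM delta7-dafachronic acid wells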
hgDAF12 agonist: H. glycines DAF-12 receptor agonists, primary screen, cell-based, luminescence, HEK293, GAL4 fusion, UAS-luciferase; HEK293 GAL4-hgDAF12 UAS-luciferase reporter, agonist luminescence; normalized to butyrate control; activation, % at 6.8 µM; actives 1.8% (n = 370,000);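 active = activation above a cutoff set at the mean of all screened compounds plus 3 SD, cut at about 10% in these data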;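 note: 0% = DMSO wells and 100% = sodium butyrate wells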
LXR ag: LXR agonists, Gal4 luciferase reporter, confirmation, counter-screen for hcDAF-12 agonist project, cell-based, luminescence, HEK293, H. contortus campaign | AID 743027, 2013 | 3,400 tested, under 10 active | shares compounds with hcDAF12 agonist | HEK293 Gal4-LXR tk-luc reporter, 24 h; normalized: DMSO 0%, positive control 100% | activation, % at 6.8 µM;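 active = mean percent activation of the reporter above a cutoff set as the average over tested compounds plus their standard deviation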
hcDAF12 ag: H. contortus DAF-12 receptor agonists, confirmation, cell-based, luminescence, HEK293, lit1-tk-luc, triplicate | actives 61% (n = 3,400) | HEK293 hcDAF-12 lit1-tk-luc reporter; % of Δ7-dafachronic acid response | shares compounds with hcDAF12 agonist | activation, % at 6.8 µM | AID 743032, 2013;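 active = mean activation across triplicate tests above the threshold derived from the earlier primary screen, cut at about 5.5% in these data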;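 note: 0% = DMSO only wells and 100% = 3 µM Δ7-dafachronic acid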
Numbers without * were called inactive; . = no result shown. An excerpt weighted towards active compounds, which were near 5.7% of everything screened.

SMILES	DAX1 inh-1	AHR activator	DAX1 inh-2	hcDAF12 agonist	ssDAF-12 act	hgDAF12 agonist	LXR ag	hcDAF12 ag
CC(C)c1ccc(C2C(C(=O)c3ccco3)=C(O)C(=O)N2CCN2CCOCC2)cc1 (stereo not given)	0	1	0	4	0	2	.	.
COc1cccc(-n2c(Cc3cc(=O)[nH]c(=O)[nH]3)nnc2SCC(=O)N2CCCCC2)c1	-1	8	1	8.3*	0	-1	0	4
COc1ccc(C2=NN(S(C)(=O)=O)C(c3ccc4nccnc4c3)C2)cc1 (stereo not given)	1	25	0	8.4*	1	7	0	4
O=C(NCc1cccnc1)c1ccc(Br)o1	2	1	-1	0	-1	1	.	.
Cc1c(C(=N)C(C#N)C#N)c(=N)oc2c1ccc1ccccc12	0	65*	0	8.2*	1	3	0	8.1*
Nc1cc(=O)nc(SCC(=O)Nc2ccccc2Cl)n1-c1ccccc1	1	1	1	-1	-2	-1	.	.
O=C1C(C=Nc2ccccc2)=C(O)c2ccccc21	4.5*	11	-1	16*	1.8*	13*	2	11*
Cc1ccc2sc(NC(=O)CSc3nc(C)cc(C)c3C#N)nc2c1	4.0*	-11	1	11*	0.9*	12*	1	11*
CCOc1ccc(/C=N/NC(=O)c2ccoc2C)cc1OC	3	25	1	1	0	9	.	.
COc1ccc2c(C(=O)CN3CCSCC3)c[nH]c2c1	1	15	0	6.6*	0	3	0	4
CCCCNc1nnc(SCC(=O)c2c[nH]c3ccccc23)s1	1	57*	1	12*	0	-1	0	5
CCc1c(C(=O)N2CCCN(C)CC2)csc1C	0	-2	0	0	-1	2	.	.
O=C(Nc1ccc2c(c1)OCCO2)C(=O)NC1CC1	2	4	1	6.8*	0	8	1	5
CC1=NN(c2ccccc2)C(=O)C1N=Nc1ccccc1 (stereo not given)	1	29	2	8.0*	0	8	1	11*
CCN1CCc2nc(NC(=O)c3ccccc3)sc2C1	4.0*	-4	-1	8.9*	1	7	1	6.8*
COc1cccc(NC(=O)c2oc3ccccc3c2NC(=O)c2ccc3c(c2)OCO3)c1	-1	-6	-1	1	-1	-1	.	.
CC(C)S(=O)(=O)c1cnc(-c2cccnc2)nc1N	0	0	0	1	-1	0	.	.
O=[N+]([O-])c1ccc2cn[nH]c2c1	-1	44	0	8.3*	0	2	0	5
CC(C)C[C@H](NC(=O)c1ccc(Cl)cc1Cl)C(=O)N1CCC[C@H]1C(=O)NCc1ccccc1	0	.	.	0	-1	2	.	.
COc1ccc(N2CCN(C3CCCN(C(=O)C4=C(C)OCCO4)C3)CC2)cc1 (stereo not given)	1	.	1	-2	-1	-3	.	.
O=C(O)c1cccc(-c2ccc(/C=N/NC(=O)c3cccnc3)o2)c1	0	11	-1	0	-1	5	.	.
COC(=O)[C@]1(Cc2ccccc2)N[C@H](CN(C)C(=O)c2ccc(F)cc2)[C@@H]2C(=O)N(C)C(=O)[C@@H]21	0	0	3	-1	-1	-1	.	.
Cc1c(C(=O)N2CCC(C(N)=O)CC2)oc2ccc(Br)cc12	3	23	1	2	-1	5	.	.
Cc1ccc(N=C2NC(=O)/C(=C/C=C/c3ccco3)S2)cc1	0	11	1	7.9*	0	2	0	6
Cc1ccsc1/C=N/NC(=O)c1ccccn1	3	17	0	10*	0	10	1	3
SMILES	DAX1 inh-1	AHR activator	DAX1 inh-2	hcDAF12 agonist	ssDAF-12 act	hgDAF12 agonist	LXR ag	hcDAF12 ag
O=C(NC1=NCCS1)c1sc2cc(F)ccc2c1Cl	2	14	3	9.4*	1.3*	11*	2	15*
Cc1cc(N)n(-c2ccc(C)c(C)c2)n1	1	15	1	7.1*	0	8	0	5
Clc1ccc2oc3c(Cl)ncnc3c2c1	0	20	-1	8.0*	-1	1	0	4
COC(=O)C1=C(C)NC(=S)NC1c1ccc(-c2cc(Cl)ccc2Cl)o1 (stereo not given)	0	7	0	0	-2	5	.	.
N#C/C(=C\c1ccc(N2CCOCC2)o1)c1nc2ccccc2[nH]1	3	18	3	11*	0	-1	2	5.9*
O=C(COC(=O)CN1C(=O)C2CCCCC2C1=O)Nc1ccc(S(=O)(=O)N2CCOCC2)cc1 (stereo not given)	0	10	1	8.9*	1.5*	1	0	3
Cc1ccc(F)c(S(=O)(=O)NC(=O)C2(C)CCN2C(=O)C2(c3ccc(Cl)cc3)CCC2)c1 (stereo not given)	0	.	.	1	-1	1	.	.
Cc1ccc(S(=O)(=O)N2N=C3CCCCC3C2(O)C(F)(F)F)cc1 (stereo not given)	0	1	2	-1	-1	3	.	.
Cc1cc(C)c[n+](CC(=O)c2ccccc2)c1	0	.	2	-2	-1	1	.	.
CCc1ccc2[nH]cc(S(=O)(=O)c3ccc(C)c(C)c3)c(=O)c2c1	0	1	0	1	-1	-1	.	.
CC1CCCCC1NC(=O)C1CCN(c2c3c(nc4ncnn24)CCC3)CC1 (stereo not given)	0	1	1	-2	-1	-2	.	.
CC(=O)Nc1ccccc1OCC(=O)NC1CCCCC1C (stereo not given)	0	-1	0	-2	0	0	.	.
CC1(C)CC(=O)N(CC(=O)NCc2ccccc2)c2ccccc2S1(=O)=O	0	3	0	14*	-2	1	0	1
COc1cccc(C(=O)Nc2cc3c(cc2N2CCCC2)n(C)c(=O)n3C)c1	-3	13	0	-2	-1	1	.	.
COc1ccccc1C1C(C(=O)c2ccco2)=C(O)C(=O)N1c1cc(C)on1 (stereo not given)	-2	-4	0	0	-1	-3	.	.
